# Experimental data from PubChem BioAssay (NCI).
# Compounds without any hit were thinned out: in the full panel of roughly 83,000, 20% have a hit.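 Assay: single dose, 48 h. Readout: percent growth (0 = no net growth; negative = cell death). Active: <10.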 Unmarked numbers belong to inactive results. Activity calls are given as the source filed them.
# How the values were obtained:
# Test in all cases: NCI-60 one-dose screen, 48 h (100 = growth as untreated, 0 = no growth, -100 = all killed)
# [1] = tested on: SK-MEL-2 melanoma; conditions: 10 µM unless noted
# [2] = tested on: EKVX NSCLC; conditions: 10 µM unless noted
# [3] = tested on: SN12C renal; conditions: 10 µM unless noted
# [4] = tested on: UO-31 renal; conditions: 10 µM unless noted
# [5] = tested on: TK-10 renal; conditions: 10 µM unless noted
# [6] = tested on: ACHN renal; conditions: 10 µM unless noted
# [7] = tested on: CAKI-1 renal; conditions: 10 µM unless noted
# [8] = tested on: A498 renal; conditions: 10 µM
# [9] = tested on: HL-60(TB) leukemia; conditions: 10 µM unless noted
# [10] = tested on: CCRF-CEM leukemia; conditions: 10 µM unless noted
# [11] = tested on: MOLT-4 leukemia; conditions: 10 µM unless noted
# [12] = tested on: SR leukemia; conditions: 10 µM unless noted
# [13] = tested on: RPMI-8226 leukemia; conditions: 10 µM unless noted
# [14] = tested on: OVCAR-8 ovarian; conditions: 10 µM unless noted
# [15] = tested on: OVCAR-5 ovarian; conditions: 10 µM unless noted
# [16] = tested on: OVCAR-4 ovarian; conditions: 10 µM unless noted
# [17] = tested on: SK-OV-3 ovarian; conditions: 10 µM unless noted
# [18] = tested on: IGROV1 ovarian; conditions: 10 µM unless noted
# [19] = tested on: OVCAR-3 ovarian; conditions: 10 µM unless noted
# [20] = tested on: HS 578T breast; conditions: 10 µM unless noted
SMILES,growth [1],growth [2],growth [3],growth [4],growth [5],growth [6],growth [7],growth [8],growth [9],growth [10],growth [11],growth [12],growth [13],growth [14],growth [15],growth [16],growth [17],growth [18],growth [19],growth [20]
O=C1C2C(C(=O)[N]1[Hg][c]1cccs1)C1(Cl)C(Cl)=C(Cl)C2(Cl)C1(Cl)Cl (configuration not stated),54.6%,34.5%,-46.9% (active),-29.8% (active),49.9%,-35.7% (active),1.56% (active),124%,-12.1% (active),-14.1% (active),3.08% (active),1.72% (active),-11.4% (active),11.9%,13.7%,37.3%,102%,0.499% (active),-91.1% (active),
CC(=O)O[C@H]1C(=O)[C@@]2(C)[C@H]([C@H](OC(=O)c3ccccc3)[C@]3(O)C[C@H](OC(=O)[C@H](OC(=O)OC[C@@H]4COC(C)(C)O4)[C@@H](NC(=O)c4ccccc4)c4ccccc4)C(C)=C1C3(C)C)[C@]1(OC(C)=O)CO[C@@H]1C[C@@H]2O,24.3%,29.1%,27%,34.1%,26%,36.2%,27.4%,13.4%,4.01% (active),17.8%,14.7%,25.5%,5.35% (active),16.5%,6.96% (active),64.4%,12.9%,16.6%,8.13% (active),2.33% (active)
CC(=O)OC1C(OC/C2=C/C3[C@@H](C(C)C)CC=C(C)[C@@H]3CC(OC(=O)/C=C/c3cn(C)cn3)[C@]3(C)C=C[C@@]2(O)O3)OCC(O)C1O (some centres not stated),45.6%,33.9%,44.2%,40.4%,32.3%,45%,37%,13.2%,-3.65% (active),22.5%,35.8%,24.8%,4.84% (active),32.7%,49.4%,43%,11.9%,33.6%,15.3%,21.8%
COC(=O)C12CC(NC(=O)c3csc([C@@H](C[C@H](C(C)C)N(C)C(=O)[C@@H](NC(=O)[C@H]4CCCCN4C)C4CC4)OC(C)=O)n3)(C1)C2,34.7%,59.8%,37.9%,48.5%,39.2%,33.6%,38.6%,-5.31% (active),-44% (active),17.2%,15.9%,17.5%,22.9%,19.3%,35.7%,43.5%,3% (active),29.5%,-25.2% (active),
CN1C(=O)C23CC4(C56CC78SSC(CO)(C(=O)N7C5Nc5ccccc56)N(C)C8=O)c5ccccc5NC4N2C(=O)C1(CO)SS3 (configuration not stated),-84.6% (active),-62.3% (active),-100% (active),-100% (active),-90.2% (active),-100% (active),-98.7% (active),-98.9% (active),-63.1% (active),-11.2% (active),-62.2% (active),-75.8% (active),-25.8% (active),-94.7% (active),-77.7% (active),-94.5% (active),-98.6% (active),-100% (active),-97.8% (active),-54.5% (active)
O=C(CCCCCCC(=O)Nc1ccc(N(CCCl)CCCl)cc1)NO,49.5%,76.7%,18.8%,62%,38.5%,16.7%,23%,54.1%,18.4%,19.4%,19.5%,12.2%,49.1%,19.3%,53.7%,44.9%,26.3%,59.2%,41.7%,71.7%
COc1cc2c(cc1OCCCn1c(-c3ccccn3)nc3ccccc31)N=C[C@@H]1CCCN1C2=O,-71.1% (active),43.3%,26%,-53.7% (active),-20.8% (active),-64.9% (active),-6.53% (active),-72.1% (active),-21.7% (active),5.34% (active),8.22% (active),3.55% (active),-37.5% (active),25.5%,2.58% (active),15.6%,30.8%,-62.3% (active),2.94% (active),-2.53% (active)
COC(=O)[C@@H](C)C[C@H](Cc1ccccc1)NC(=O)c1csc([C@@H](C[C@H](C(C)C)N(C)C(=O)[C@@H](NC(=O)CN(C)C)C2CC2)OC(C)=O)n1,11.6%,46.3%,46.8%,41.6%,45.5%,25.3%,63.5%,0.468% (active),-27% (active),10.3%,16.6%,3.74% (active),34.3%,20.1%,56.3%,54.4%,42.2%,28.4%,1.63% (active),32.3%
O=C1C2C(C(=O)[N]1[Hg][c]1ccccc1)C1(Cl)C(Cl)=C(Cl)C2(Cl)C1(Cl)Cl (configuration not stated),50.8%,-7.36% (active),-71.7% (active),-77.1% (active),-95.9% (active),-98.5% (active),-87.5% (active),32.8%,-18.4% (active),-23.8% (active),-2.76% (active),-23.6% (active),-40.8% (active),-47.4% (active),73%,5.55% (active),62.1%,-39.3% (active),-85.5% (active),-14.1% (active)
c1cc2c(c3c1CCNC3)OCO2,101%,95.6%,100%,90.2%,101%,111%,91.1%,118%,101%,124%,100%,93%,109%,107%,108%,110%,92.6%,99.9%,118%,
O=[N+]([O-])c1ccc([Se]C2CCCCC2Cl)c([N+](=O)[O-])c1 (configuration not stated),66.5%,46%,59.5%,-88.3% (active),102%,88.2%,76.7%,29.4%,78.8%,80.9%,73.2%,78.7%,82.8%,59.7%,101%,78.8%,106%,70.8%,88.2%,22.2%
CC[C@H](C)[C@H](NC(=O)c1nccn1C)C(=O)N(C)[C@H](C[C@@H](OC(C)=O)c1nc(C(=O)N[C@@H](Cc2ccccc2)C[C@H](C)C(=O)OC)cs1)C(C)C,28.5%,52.8%,40.2%,47.3%,41.9%,42.3%,33.8%,-9.78% (active),-43.5% (active),15.9%,15.9%,14.2%,24.6%,16.3%,38%,48.4%,19.4%,35.6%,-19.8% (active),20.6%
O=C1C(=Cc2cn(Cc3ccccc3)c3ccccc23)C(=O)N(Cc2ccccc2)C(=O)N1Cc1ccccc1,83.9%,97.5%,101%,73.3%,40.7%,86.2%,94.6%,-95.7% (active),96.4%,118%,95.2%,87.2%,93.2%,83.5%,-7.28% (active),57.3%,47.7%,75.8%,97.7%,90.7%
CC[C@]12C=CCN3CC[C@]4(C(=C(C(=O)OC)C1)Nc1cc(OC)c(OC(C)=O)cc14)[C@@H]32,41.5%,55.6%,8.6% (active),28.6%,21.4%,21.4%,21%,-7.74% (active),-8.44% (active),0.65% (active),9.7% (active),7.64% (active),7.27% (active),5.97% (active),43%,38.6%,2.29% (active),26.3%,14.1%,46.7%
O=Cc1cn(Cc2ccc(Cl)cc2)c2ccccc12,82.7%,88.9%,89.6%,61.4%,0.213% (active),91.6%,-20.8% (active),-89.8% (active),97.7%,89.6%,90.1%,80.9%,77.1%,90.1%,-36.7% (active),57.5%,31.1%,6.46% (active),63.8%,83.9%
